# Source: ChEMBL document CHEMBL3988442, “University of Dundee, Small-Polar-MMV Screening Library” (2021)
# For part of these data: Potency and affinity values are given separately.
# Tests used:
# [1] = biological target: Protein translocase subunit SecA (Escherichia coli (strain K12)) (UniProt P10408); experiment: Assay to Identify E. coli SecA ATPase Inhibitors; format: functional; set-up: scale not given: direction of the effect not stated beside the values; conditions: 30 µM
# [2] = biological target: T1, Ubiquitin-activating enzyme e1, putative (Leishmania donovani (strain BPK282A1)) (UniProt E9BSI1); experiment: Leishmania donovani Ubiquitin Activating Enzyme (LdE1); format: functional; set-up: scale not given: direction of the effect not stated beside the values; conditions: 30 µM
# T1 sequence (whole entry): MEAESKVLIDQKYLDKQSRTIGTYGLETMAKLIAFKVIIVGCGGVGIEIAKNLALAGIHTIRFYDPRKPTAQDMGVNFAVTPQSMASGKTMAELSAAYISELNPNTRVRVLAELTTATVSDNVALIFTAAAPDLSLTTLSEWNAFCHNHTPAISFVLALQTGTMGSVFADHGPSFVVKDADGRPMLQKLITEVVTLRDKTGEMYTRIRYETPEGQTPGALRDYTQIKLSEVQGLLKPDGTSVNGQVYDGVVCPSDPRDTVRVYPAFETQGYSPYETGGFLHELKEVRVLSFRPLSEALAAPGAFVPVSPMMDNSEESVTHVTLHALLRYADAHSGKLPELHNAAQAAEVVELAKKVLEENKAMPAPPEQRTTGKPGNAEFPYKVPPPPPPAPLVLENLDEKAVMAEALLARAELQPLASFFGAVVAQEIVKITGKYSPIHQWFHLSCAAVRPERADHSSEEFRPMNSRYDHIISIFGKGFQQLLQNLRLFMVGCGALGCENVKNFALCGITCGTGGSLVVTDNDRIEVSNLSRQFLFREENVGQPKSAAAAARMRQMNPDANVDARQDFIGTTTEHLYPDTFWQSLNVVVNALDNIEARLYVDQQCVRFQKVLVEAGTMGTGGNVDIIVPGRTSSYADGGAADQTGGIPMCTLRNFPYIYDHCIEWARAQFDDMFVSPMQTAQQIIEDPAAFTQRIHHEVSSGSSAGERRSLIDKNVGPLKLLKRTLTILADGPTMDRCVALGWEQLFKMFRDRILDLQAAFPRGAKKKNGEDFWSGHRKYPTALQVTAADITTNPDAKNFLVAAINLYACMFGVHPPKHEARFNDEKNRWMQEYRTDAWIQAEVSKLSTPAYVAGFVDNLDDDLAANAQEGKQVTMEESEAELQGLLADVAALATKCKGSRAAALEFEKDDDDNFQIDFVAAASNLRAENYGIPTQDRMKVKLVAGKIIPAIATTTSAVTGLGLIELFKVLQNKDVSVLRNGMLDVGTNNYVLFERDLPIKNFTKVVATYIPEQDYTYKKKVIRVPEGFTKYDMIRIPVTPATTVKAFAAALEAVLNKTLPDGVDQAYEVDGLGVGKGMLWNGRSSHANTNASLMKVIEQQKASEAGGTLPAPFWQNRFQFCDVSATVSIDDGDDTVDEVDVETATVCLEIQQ
# [3] = biological target: T2, Aspartate--tRNA(Asp/Asn) ligase (Mycobacterium tuberculosis (strain ATCC 25618 / H37Rv)) (UniProt P9WFW3); experiment: Assay for Asp RNA synthetase-1 from Mycobacterium tuberculosis; format: functional; set-up: scale not given: direction of the effect not stated beside the values; conditions: 30 µM; also: in the data most compounds retested in dose-response had high values
# T2 sequence (whole entry): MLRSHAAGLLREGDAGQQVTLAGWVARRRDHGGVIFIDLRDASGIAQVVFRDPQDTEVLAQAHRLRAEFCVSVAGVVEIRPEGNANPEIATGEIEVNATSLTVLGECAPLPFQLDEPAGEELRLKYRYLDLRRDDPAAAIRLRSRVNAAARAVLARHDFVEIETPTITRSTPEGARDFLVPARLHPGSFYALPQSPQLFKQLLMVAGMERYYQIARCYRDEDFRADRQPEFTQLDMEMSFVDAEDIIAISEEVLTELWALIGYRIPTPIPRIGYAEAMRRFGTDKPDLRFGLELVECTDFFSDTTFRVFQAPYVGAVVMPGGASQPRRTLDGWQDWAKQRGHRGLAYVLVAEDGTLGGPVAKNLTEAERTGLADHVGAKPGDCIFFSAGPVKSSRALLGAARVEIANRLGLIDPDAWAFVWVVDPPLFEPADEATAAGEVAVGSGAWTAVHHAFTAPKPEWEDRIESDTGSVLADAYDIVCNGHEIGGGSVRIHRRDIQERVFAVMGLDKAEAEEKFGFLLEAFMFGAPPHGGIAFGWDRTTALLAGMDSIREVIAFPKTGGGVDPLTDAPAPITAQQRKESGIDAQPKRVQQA
# [4] = biological target: AMP-activated protein kinase, AMPK (Homo sapiens) (UniProt P54646+O43741+P54619+Q9UGJ0+Q9Y478+Q13131+Q9UGI9); experiment: AMP-dependent Kinase enzyme assay. An in vitro enzyme assay that detects ADP turnover that is directly proportional to AMPK activity. This uses naive AMPK that is activated during the assay with MK-8722; format: functional; set-up: scale not given: direction of the effect not stated beside the values; conditions: 30 µM
# [5] = biological target: Sialic acid-binding Ig-like lectin 9 (Homo sapiens) (UniProt Q9Y336); experiment: Hs-Siglec9 ALPHAscreen SOP 20170721; set-up: scale not given: direction of the effect not stated beside the values; conditions: 10 µM
# [6] = test system: Trypanosoma cruzi; experiment: Trypanosoma cruzi phosphomannomutase and mannose-1-phosphate guanylyltransferase assay; format: functional; set-up: scale not given: direction of the effect not stated beside the values; conditions: 10 µM
# [7] = biological target: T3, Arginase-2, mitochondrial (Homo sapiens) (UniProt P78540); experiment: in vitro enzyme assay to detect the production of urea directly proportional to the activity of Arginase II; format: functional; set-up: scale not given: in the data most compounds retested in dose-response had high values
# T3 sequence (whole entry): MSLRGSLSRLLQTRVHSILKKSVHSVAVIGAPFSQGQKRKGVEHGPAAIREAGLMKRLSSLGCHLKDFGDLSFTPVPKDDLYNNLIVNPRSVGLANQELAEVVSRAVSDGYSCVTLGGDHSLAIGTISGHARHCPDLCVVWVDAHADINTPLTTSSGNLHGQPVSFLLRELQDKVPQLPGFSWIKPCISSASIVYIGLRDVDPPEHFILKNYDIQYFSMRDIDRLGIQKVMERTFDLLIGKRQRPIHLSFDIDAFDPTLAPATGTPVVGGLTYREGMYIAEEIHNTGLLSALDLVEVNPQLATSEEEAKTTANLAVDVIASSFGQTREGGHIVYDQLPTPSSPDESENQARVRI
# [8] = biological target: T4, Proteasome subunit beta (Trypanosoma cruzi) (UniProt O96673); experiment: Trypanosoma cruzi proteasome chymotrypsin-like activity (TcProtChymo) assay.; format: functional; set-up: scale not given: in the data most compounds retested in dose-response had high values; conditions: 9.37 µM
# T4 sequence (whole entry): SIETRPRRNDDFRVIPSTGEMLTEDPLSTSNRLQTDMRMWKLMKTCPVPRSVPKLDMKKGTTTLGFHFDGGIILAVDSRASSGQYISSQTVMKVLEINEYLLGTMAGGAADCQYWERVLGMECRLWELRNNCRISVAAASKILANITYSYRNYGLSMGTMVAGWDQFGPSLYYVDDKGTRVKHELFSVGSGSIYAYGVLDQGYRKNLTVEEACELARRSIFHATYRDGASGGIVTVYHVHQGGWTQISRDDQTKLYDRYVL
# [9] = organism: Homo sapiens; experiment: To identify inhibition of the IFN signalling (Jak-Stat) pathway via expression of an eGFP reporter gene under the control of an IFN-stimulated response element (ISRE) containing MxA promoter.; format: functional; set-up: scale not given: direction of the effect not stated beside the values; conditions: 30 µM
# [10] = biological target: Shiga toxin 2 (Escherichia coli O157:H7) (UniProt P09385+P09386); experiment: E. coli 0.157:H7 Shiga Toxin SOP - stx2 screening assay; format: functional; set-up: scale not given: direction of the effect not stated beside the values; conditions: 30 µM
# [11] = biological target: T5, Tyrosyl-tRNA synthetase, putative (Trypanosoma cruzi (strain CL Brener)) (UniProt Q4DSP6); experiment: Trypanosoma cruzi tyrosyl tRNA synthetase (TcYRS) _High Tyrosine SOP; format: functional; set-up: scale not given: in the data most compounds retested in dose-response had high values; conditions: 30 µM
# T5 sequence (whole entry): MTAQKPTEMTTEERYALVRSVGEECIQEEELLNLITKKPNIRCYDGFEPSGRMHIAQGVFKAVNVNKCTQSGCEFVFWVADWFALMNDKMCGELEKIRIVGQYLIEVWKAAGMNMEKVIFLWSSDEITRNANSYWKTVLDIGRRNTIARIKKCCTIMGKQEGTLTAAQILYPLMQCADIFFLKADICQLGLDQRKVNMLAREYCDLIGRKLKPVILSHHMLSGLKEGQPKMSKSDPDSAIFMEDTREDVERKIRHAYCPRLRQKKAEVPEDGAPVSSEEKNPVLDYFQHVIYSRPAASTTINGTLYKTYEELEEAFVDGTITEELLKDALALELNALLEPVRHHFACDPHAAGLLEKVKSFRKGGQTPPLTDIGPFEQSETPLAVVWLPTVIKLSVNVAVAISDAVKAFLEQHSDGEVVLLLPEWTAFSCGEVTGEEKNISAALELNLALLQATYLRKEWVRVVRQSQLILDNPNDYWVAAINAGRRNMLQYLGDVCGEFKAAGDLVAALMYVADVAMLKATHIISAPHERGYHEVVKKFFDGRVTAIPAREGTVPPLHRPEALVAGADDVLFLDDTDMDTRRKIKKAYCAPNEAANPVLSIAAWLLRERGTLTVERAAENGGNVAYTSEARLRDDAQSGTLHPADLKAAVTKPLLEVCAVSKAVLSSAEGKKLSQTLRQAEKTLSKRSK
# [12] = biological target: T5, Tyrosyl-tRNA synthetase, putative (Trypanosoma cruzi (strain CL Brener)); experiment: Trypanosoma cruzi tyrosyl tRNA synthetase (TcYRS) SOP; format: functional; set-up: scale not given: direction of the effect not stated beside the values; conditions: 30 µM
# [13] = biological target: Chromo domain-containing protein 1 (Saccharomyces cerevisiae (strain ATCC 204508 / S288c) (Baker's yeast)) (UniProt P32657); experiment: ScCHD-1 Enzyme Inhibition Assay; format: functional; set-up: scale not given: in the data most compounds retested in dose-response had high values; conditions: 30 µM
# [14] = biological target: T6, Methionyl-tRNA synthetase, putative (Leishmania donovani (strain BPK282A1)) (UniProt E9BF75); experiment: Leishmania donovani Methionine tRNA synthetase (LdMetRS):v7. Dose response assay; format: functional; set-up: conc 80 nM, time 150 minutes
# T6 sequence (whole entry): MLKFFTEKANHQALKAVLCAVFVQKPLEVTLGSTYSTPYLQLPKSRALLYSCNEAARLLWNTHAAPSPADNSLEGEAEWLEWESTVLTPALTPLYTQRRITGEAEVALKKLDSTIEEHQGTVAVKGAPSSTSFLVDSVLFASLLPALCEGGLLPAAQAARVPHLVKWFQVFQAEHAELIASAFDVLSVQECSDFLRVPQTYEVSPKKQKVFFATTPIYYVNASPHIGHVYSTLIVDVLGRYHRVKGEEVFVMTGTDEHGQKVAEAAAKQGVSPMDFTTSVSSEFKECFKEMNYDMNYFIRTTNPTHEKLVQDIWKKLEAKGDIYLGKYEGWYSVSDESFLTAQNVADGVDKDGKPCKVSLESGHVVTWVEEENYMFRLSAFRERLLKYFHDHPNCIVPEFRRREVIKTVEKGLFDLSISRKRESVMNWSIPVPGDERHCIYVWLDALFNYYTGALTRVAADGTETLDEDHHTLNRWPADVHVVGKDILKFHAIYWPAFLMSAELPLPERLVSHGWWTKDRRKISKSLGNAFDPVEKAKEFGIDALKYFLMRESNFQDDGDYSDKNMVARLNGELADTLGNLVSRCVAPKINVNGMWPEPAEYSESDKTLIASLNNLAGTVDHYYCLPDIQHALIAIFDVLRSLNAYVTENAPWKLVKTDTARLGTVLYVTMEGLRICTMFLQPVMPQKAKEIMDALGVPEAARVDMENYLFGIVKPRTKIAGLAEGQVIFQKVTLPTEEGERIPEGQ
# Chain of Sialic acid-binding Ig-like lectin 9 (Homo sapiens) (Q9Y336 whole entry): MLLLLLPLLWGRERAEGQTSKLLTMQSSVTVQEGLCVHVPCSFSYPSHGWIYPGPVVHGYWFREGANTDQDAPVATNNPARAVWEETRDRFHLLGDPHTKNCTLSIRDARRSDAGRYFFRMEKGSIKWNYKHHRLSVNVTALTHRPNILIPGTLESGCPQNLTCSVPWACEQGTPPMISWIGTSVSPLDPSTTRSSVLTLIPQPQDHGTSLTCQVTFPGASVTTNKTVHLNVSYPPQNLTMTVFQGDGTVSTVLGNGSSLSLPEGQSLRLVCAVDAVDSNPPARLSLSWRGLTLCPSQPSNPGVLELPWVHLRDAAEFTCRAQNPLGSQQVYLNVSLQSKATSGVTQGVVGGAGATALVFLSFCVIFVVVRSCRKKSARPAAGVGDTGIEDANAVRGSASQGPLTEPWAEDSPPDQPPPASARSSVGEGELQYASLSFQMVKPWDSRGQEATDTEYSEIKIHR
# Chain of Chromo domain-containing protein 1 (Saccharomyces cerevisiae (strain ATCC 204508 / S288c) (Baker's yeast)) (P32657 whole entry, the tested form may be a part): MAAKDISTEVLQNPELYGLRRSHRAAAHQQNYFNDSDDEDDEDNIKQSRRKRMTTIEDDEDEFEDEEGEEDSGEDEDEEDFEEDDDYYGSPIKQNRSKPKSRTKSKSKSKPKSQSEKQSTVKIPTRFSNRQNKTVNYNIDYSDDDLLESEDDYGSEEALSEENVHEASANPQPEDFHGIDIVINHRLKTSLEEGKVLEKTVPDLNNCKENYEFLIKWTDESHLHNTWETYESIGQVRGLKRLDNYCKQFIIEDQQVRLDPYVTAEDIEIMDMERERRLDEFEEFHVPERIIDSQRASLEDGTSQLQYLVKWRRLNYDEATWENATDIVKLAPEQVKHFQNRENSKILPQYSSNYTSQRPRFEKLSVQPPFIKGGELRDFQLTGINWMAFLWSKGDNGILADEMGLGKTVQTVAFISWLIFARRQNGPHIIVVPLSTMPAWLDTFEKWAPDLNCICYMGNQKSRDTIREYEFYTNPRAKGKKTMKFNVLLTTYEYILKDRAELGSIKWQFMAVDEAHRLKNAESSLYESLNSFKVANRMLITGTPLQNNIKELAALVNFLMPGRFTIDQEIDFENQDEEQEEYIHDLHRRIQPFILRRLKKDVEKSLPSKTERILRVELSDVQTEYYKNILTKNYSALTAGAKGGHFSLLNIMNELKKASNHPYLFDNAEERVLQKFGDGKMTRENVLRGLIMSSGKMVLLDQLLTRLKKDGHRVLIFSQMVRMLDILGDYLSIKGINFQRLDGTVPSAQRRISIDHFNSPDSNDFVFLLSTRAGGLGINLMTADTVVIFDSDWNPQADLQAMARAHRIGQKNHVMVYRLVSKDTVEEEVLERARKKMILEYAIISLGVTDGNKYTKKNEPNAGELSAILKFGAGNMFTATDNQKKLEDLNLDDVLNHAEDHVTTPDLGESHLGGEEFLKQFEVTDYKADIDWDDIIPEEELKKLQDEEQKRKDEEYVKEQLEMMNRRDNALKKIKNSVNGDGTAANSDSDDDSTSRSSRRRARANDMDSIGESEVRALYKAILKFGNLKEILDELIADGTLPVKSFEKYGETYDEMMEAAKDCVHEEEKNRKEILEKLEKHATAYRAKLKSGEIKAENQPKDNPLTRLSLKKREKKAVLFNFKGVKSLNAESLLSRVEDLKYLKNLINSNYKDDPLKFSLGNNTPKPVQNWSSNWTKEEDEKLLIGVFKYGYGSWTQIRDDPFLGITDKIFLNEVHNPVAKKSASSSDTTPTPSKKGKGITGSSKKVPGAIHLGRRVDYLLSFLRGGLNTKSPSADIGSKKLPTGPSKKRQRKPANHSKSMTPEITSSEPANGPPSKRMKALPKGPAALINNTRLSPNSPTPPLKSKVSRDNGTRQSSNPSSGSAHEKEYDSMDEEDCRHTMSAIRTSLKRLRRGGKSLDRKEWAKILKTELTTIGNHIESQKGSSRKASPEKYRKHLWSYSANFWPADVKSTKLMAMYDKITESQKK
# Chain of Protein translocase subunit SecA (Escherichia coli (strain K12)) (P10408 whole entry): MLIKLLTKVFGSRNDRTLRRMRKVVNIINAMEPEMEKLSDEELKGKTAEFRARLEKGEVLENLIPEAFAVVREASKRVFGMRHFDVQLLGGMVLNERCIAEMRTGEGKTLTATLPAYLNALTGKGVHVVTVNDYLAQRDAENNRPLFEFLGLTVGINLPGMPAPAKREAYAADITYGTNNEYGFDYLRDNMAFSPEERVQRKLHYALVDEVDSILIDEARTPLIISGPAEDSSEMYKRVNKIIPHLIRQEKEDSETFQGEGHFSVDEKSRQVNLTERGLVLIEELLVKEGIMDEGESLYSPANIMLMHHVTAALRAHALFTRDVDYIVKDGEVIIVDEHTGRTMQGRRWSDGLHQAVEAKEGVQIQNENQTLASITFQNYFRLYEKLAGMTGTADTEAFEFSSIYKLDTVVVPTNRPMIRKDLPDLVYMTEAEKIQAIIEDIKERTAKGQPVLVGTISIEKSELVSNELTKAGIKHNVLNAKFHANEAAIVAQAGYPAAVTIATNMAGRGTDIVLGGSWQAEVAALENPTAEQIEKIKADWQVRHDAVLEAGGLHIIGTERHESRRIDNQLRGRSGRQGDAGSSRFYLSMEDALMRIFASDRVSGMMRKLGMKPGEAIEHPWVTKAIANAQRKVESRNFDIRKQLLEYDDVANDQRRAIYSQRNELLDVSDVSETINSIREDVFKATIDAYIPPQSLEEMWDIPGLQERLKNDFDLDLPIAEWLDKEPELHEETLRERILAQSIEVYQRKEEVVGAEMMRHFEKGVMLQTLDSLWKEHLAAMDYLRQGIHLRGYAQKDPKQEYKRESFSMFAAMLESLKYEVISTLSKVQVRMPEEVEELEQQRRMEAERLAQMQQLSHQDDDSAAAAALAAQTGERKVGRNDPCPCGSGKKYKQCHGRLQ
compound,measurement,setting,value
c1cc(CO[C@@H]2CC[C@H]3[C@H]2OCCN3CC2CCOCC2)ccn1,Percent Effect,[1],1.51%
same,Percent Effect,[2],16.2%
same,Percent Effect,[3],5.55%
same,Percent Effect,[4],7.58%
same,Percent Effect,[5],-13.8%
same,Percent Effect,[6],-4.79%
same,Percent Effect,[7]; 33.3 µM,-0.319%
same,Percent Effect,[8],3.51%
same,Percent Effect,[9],45.1%
same,Percent Effect,[10],-7.6%
same,Percent Effect,[11],2.16%
same,Percent Effect,[12],10.3%
same,Percent Effect,[13],-9.05%
c1ccc(CN2CC[C@]3(C[C@@H](Oc4ccccn4)CO3)C2)nc1,Percent Effect,[1],-4.14%
same,Percent Effect,[2],18.7%
same,Percent Effect,[3],-1.57%
same,Percent Effect,[4],-1.39%
same,Percent Effect,[5],-5.45%
same,Percent Effect,[6],-0.394%
same,Percent Effect,[7]; 30 µM,-12.4%
same,Percent Effect,[7]; 33.3 µM,0.233%
same,Percent Effect,[8],5.02%
same,Percent Effect,[9],17.7%
same,Percent Effect,[10],-36.4%
same,Percent Effect,[11],2.13%
same,Percent Effect,[12],14.1%
same,Percent Effect,[13],-0.948%
Clc1cc(CN2CCCN3CCCC3C2)c2ncccc2c1 (stereo not given),PXC50,"[14]; BOTTOM 3.20477061, HILLSLOPE 1.084567425, MAX_EFFECT 62.37623762, TOP 100.0",4.18
same,PXC50,"[14]; BOTTOM 6.472550683, HILLSLOPE 0.834102773, MAX_EFFECT 67.39130435, TOP 100.0",4.08
same,PXC50,"[14]; BOTTOM 6.940148658, HILLSLOPE 1.034617946, MAX_EFFECT 59.85663082, TOP 100.0",4.1
COc1ccc(Cl)cc1Cl,PXC50,[14]; MAX_EFFECT 11.87904968,< 3
same,PXC50,[14]; MAX_EFFECT 16.92015209,< 3
c1ccc(OC[C@]23COC[C@H]2CN(Cc2ccoc2)C3)nc1,Percent Effect,[1],-3.19%
same,Percent Effect,[2],10.7%
same,Percent Effect,[3],-2.04%
same,Percent Effect,[4],-1.7%
same,Percent Effect,[5],1.05%
same,Percent Effect,[6],4.05%
same,Percent Effect,[7]; 33.3 µM,-57.9%
same,Percent Effect,[8],12.1%
same,Percent Effect,[9],-8.07%
same,Percent Effect,[10],-23.7%
same,Percent Effect,[11],3.12%
same,Percent Effect,[12],17.5%
same,Percent Effect,[13],-6.62%
